Only a selection was taken, and hits are over-represented in it overall.
TTR transcr act – activators of transthyretin transcription | activation, % at 16.7 µM | AID 1117267 | SH-SY5Y TTR promoter Gaussia luciferase, luminescence; 100% = recombinant luciferase protein wells | actives 1.3% (n = 92,000);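 active = activation above the mean of all tested compounds plus 3 SD, cut at about 9.5% in these data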;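 also: cells exposed to compounds for one day before reading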
HuH7 TTR inh – decreases TTR transcription in HuH7 cells in activator counter-screen; inhibition, % at 16.7 µM; shares compounds with TTR transcr act; HuH7 TTR promoter-Gaussia luciferase reporter, luminescence; actives 4% (n = 1,100);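 active = average inhibition above the solvent-only control wells' mean plus 3 SD, cut at about 15% in these data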;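 also: inhibitors lower well luminescence so higher value means more inhibition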
TTR up confirm – human TTR transcription activation, confirmation; SHSY5Y TTR promoter Gaussia luciferase, luminescence; 100% = purified Lucia enzyme wells, no cells; activation, % at 16.7 µM; 1,100 tested, under 10 active; shares compounds with TTR transcr act;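 active = mean activation above a set limit taken from the earlier primary screen, cut at about 11% in these data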
Each line names hits and unclear results; the compound was inactive in the other large screens (follow-up assays come after a bar, where shown).

Cc1ccccc1CN1CCCCC(NC(=O)c2ccc(F)cc2)C1=O (centres undefined)	none
CCN(C[C@H]1N[C@@](Cc2ccccc2)(C(=O)OC)[C@H]2C(=O)N(Cc3ccccc3)C(=O)[C@@H]12)C(=O)c1ccccc1	none
O=C(c1cccc(Cl)c1)N1CCN(c2ccnc3cc(Cl)ccc23)CC1	none
CCCCCCCCN1C(=O)[C@@H](CC(=O)NCc2cccc(C(F)(F)F)c2)C[C@@]2(C(=O)OC)C1=C[C@H](COCc1ccccc1)O[C@@H]2C	none
CCOC(=O)[C@@]12CCC3=C1N(CCC3)C(=O)[C@H](CC(=O)N1CCCCC1)C2	none
CN1CCC(=NNC(=O)CSc2ccc(Cl)cc2)CC1	none
COc1ccc(C(=O)C2CCCN(C(=O)c3c4c(nn3C)CCCC4)C2)cc1F (centres undefined)	none
C=CCN1C(=O)[C@H](CC(=O)NCc2ccccc2)[C@@]2(C(=O)OCC)CCCC=C12	none
O=C(COC(=O)c1ccc(CO)cc1)Nc1ccc2ccccc2c1	none
Fc1cccc(Cn2ccc3ccc(-c4ccc5ccn(Cc6cccc(F)c6)c5c4)cc32)c1	none
O=C1CCC(NC(=O)Cc2ccccc2)C(=O)N1 (centres undefined)	none
C[C@H]1[C@H](NC(=O)c2cccc(Cl)c2)CC[C@@]23CCCN2C(=O)CCC[C@@H]13	none
CCOCCOC(=O)COC(=O)c1ccccc1NC(=O)c1ccccc1	TTR transcr act 12 | HuH7 TTR inh inactive | TTR up confirm inactive
C[C@@H]1CCN(C2CC2)S(=O)(=O)c2c(cccc2N2CC[C@@H](N(C)C)C2)O1	none
CC(C)c1ccc(NC(=O)COC(=O)COc2ccccc2)cc1	TTR transcr act 10 | HuH7 TTR inh inactive | TTR up confirm inactive
COc1ccc(C2CC(c3ccc(OC)c(OC)c3)=NN2S(C)(=O)=O)cc1 (centres undefined)	none
COP(=O)(O)C(C)NC(=O)OCc1ccccc1 (centres undefined)	none
Cc1ccc(C)c(NC(=O)Cc2coc3cc4c(cc23)CCC4)c1	none
Cc1cc(N2CCN(C)CC2)nc2ccc(NC(=S)NCCN3CCc4ccccc4C3)cc12	none
CC(C)CCNC(=O)CSc1nc2c(c(=O)[nH]1)CCC2	none
O=C(Cc1ccccc1)N1O[C@H]2C=C[C@@H]1C2	none
Cc1ccccc1Nc1nc2ccccc2n1C(C)C	none
CC(C)CNC(=O)OCc1cn(Cc2ccc(F)c(F)c2)nn1	none
CC(=O)C1CCC2C3CCC4CC(=O)CCC4(C)C3C(O)CC12C (centres undefined)	TTR transcr act 10 | HuH7 TTR inh inactive | TTR up confirm inactive
O=C(Cc1cccs1)N/N=C/c1ccccn1	TTR transcr act 15 | HuH7 TTR inh inactive | TTR up confirm inactive
COC(=O)C[C@@H]1CC[C@H]2[C@@H](COc3ccc(NC(=O)Nc4ccc(C)cc4)cc3C(=O)N2C)O1	none
COC(=O)[C@@H](CC(C)C)CP(=O)(OC)[C@@H](C)NC(=O)OCc1ccccc1 (some centres undefined)	none
COc1ccc(/C=C2/CN(Cc3ccc(OC)cc3OC)C3=NC(c4ccc5ccccc5c4)CC(=O)N32)cc1 (centres undefined)	none
COc1ccccc1NC(=O)OCCN1CCCC12CCC(c1ccccc1)CC2 (centres undefined)	none
O=c1nc(-c2ccccc2)nc(-c2ccccc2)[nH]1	none
CCN(C[C@H]1N[C@@](Cc2ccccc2)(C(=O)OC)[C@H]2C(=O)N(Cc3ccccc3)C(=O)[C@@H]12)C(=O)COC	none
O=C(NCc1ccccc1)c1ccc(CO)cc1	none
CCOC(=O)C(C(=O)OCC)N(C#N)c1nc(OC)nc(N(C)C)n1	none
COc1ccc(CN2CN3CCc4ccccc4C3CS2(=O)=O)cc1 (centres undefined)	none
O=C(CNC(=O)c1ccccc1)OC1CCCCC1	none
CCCC[C@H](C(=O)N(CC)c1ccccc1)[C@@H](O)c1ccc(Cl)cc1	none
COc1ccc(CNC(=O)CN(Cc2ccco2)C(=O)CNS(=O)(=O)c2ccccc2)cc1	none
Oc1ccc(C(=S)N2CCCCC2)cc1	TTR transcr act 10 | HuH7 TTR inh inactive | TTR up confirm inactive
CCn1cc(CNC(=O)CC2C(=O)NCCN2CC(c2ccccc2)c2ccccc2)cn1 (centres undefined)	none
Cc1nn2c(-c3ccccc3)c(-c3ccccc3)nc2[nH]c1=O	none
O=C(COC(=O)c1cc(Br)ccc1O)NNC(=O)c1ccc([N+](=O)[O-])cc1	none
C=CCN1C(=O)[C@H](CC(=O)N2CCOCC2)[C@@]2(C(=O)OCC)CCCC=C12	none
O=C(CSc1nnc(CNC(=O)c2c(F)cccc2F)o1)Nc1ccc2c(c1)OCCO2	TTR transcr act 11 | HuH7 TTR inh inactive | TTR up confirm inactive
COC(=O)[C@]12C[C@H](CC(=O)N3CCOCC3)C(=O)N(Cc3ccco3)C1=C[C@H](C1CCCC1)O[C@@H]2C	none
Cc1ccc(C(=O)Nc2cc3c(oc2=O)CCCC3=O)cc1	TTR transcr act 28 | HuH7 TTR inh inactive | TTR up confirm inactive
CCOC(=O)C1=C(c2ccccc2)NC(=O)NC1c1ccc(OC)cc1 (centres undefined)	none
Cc1ccccc1Cn1cc(COC(=O)Nc2ccc(F)cc2)nn1	none
COC(=O)[C@]12C[C@H](CC(=O)N3CCOCC3)C(=O)N(Cc3ccc(Cl)cc3Cl)C1=C[C@H](C(C)(C)C)O[C@@H]2C	none
CCOC(=O)[C@@]12CCC3=C1N(CCC3)C(=O)[C@H](CC(=O)NCc1ccc(C)o1)C2	none
O=C(NCc1ccco1)c1cc2n(n1)C(C(F)(F)F)CC(c1ccc(Cl)c(Cl)c1)N2 (centres undefined)	none
O=C(NCCOc1ccccc1)c1cccc(S(=O)(=O)N2CCN(Cc3ccccc3)CC2)c1	none
C[C@@]12C(=O)N(CCO)CC(=O)N1[C@H](/C=C/c1ccccc1)[C@@H]1C(=O)N(c3ccccc3)C(=O)[C@@H]12	TTR transcr act 23 | HuH7 TTR inh inactive | TTR up confirm inactive
COC(=O)[C@]12C[C@H](CC(=O)NCCCN3CCCC3=O)C(=O)N(CCc3ccc(OC)c(OC)c3)C1=C[C@H](C(C)C)O[C@@H]2C1CC1	none
Cc1cccc(NC(c2ccc(O)cc2)c2ccc3ccc(C)nc3c2O)n1 (centres undefined)	TTR transcr act 15.1 | HuH7 TTR inh 20.1 | TTR up confirm inactive
O=C(O/N=C1/CCCc2occc21)c1ccccc1	none
CC1CN(c2ccnc3cc(Cl)ccc23)CCN1C(=O)c1ccc(Cl)cc1 (centres undefined)	none
CCC[C@H]1[C@@H](NC(=O)c2cccc(N(C)C)c2)CC[C@@]23CCCN2C(=O)CCC[C@@H]13	none
O=C(Nc1ccccc1)c1cc2n(n1)C(C(F)(F)F)CC(C1CC1)N2 (centres undefined)	TTR transcr act 13.9 | HuH7 TTR inh inactive | TTR up confirm inactive
Cc1ccc(C#N)c(SCc2cc3c(cc2Cl)OCO3)n1	none
C#CCNC(=O)C[C@H]1C(=O)N(CCCOC)C2=CCCCC[C@]21C(=O)OC	none
CCN1CCN(Cc2ccc(NC(=O)c3ccc(C)c(NC(=O)c4cccc5[nH]ccc45)c3)cc2C(F)(F)F)CC1	none

Assay outcomes (PubChem)
